# Data taken from PubChem BioAssay (NCI).
# About 83,000 compounds went through this panel and 20% of them were active in at least one assay; those are over-represented in the sample as a whole.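 Note: values are percent growth. 100 is the growth of untreated cells, values between 100 and 0 indicate rising inhibition; between -100 and 0 indicates cell death.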 Unmarked numbers belong to inactive results. The source made the active and inactive calls. How the source made its calls: active means growth percent below 10; inactive means the rest.
# Tests used:
# Assay in all cases: NCI-60 one-dose screen, 48 h (100 = growth as untreated, 0 = no growth, -100 = all killed)
# Settings in all cases: 10 µM unless noted
# HCT-15 colon = system: HCT-15 colon
# HT29 colon = system: HT29 colon
# SNB-75 CNS = system: SNB-75 CNS
# SNB-19 CNS = system: SNB-19 CNS
# U251 CNS = system: U251 CNS
# PC-3 prostate = system: PC-3 prostate
# SK-MEL-5 melanoma = system: SK-MEL-5 melanoma
# UACC-62 melanoma = system: UACC-62 melanoma
# SK-MEL-28 melanoma = system: SK-MEL-28 melanoma
# SK-MEL-2 melanoma = system: SK-MEL-2 melanoma
# EKVX NSCLC = system: EKVX NSCLC
# SN12C renal = system: SN12C renal
# UO-31 renal = system: UO-31 renal
# TK-10 renal = system: TK-10 renal
# ACHN renal = system: ACHN renal
# CAKI-1 renal = system: CAKI-1 renal
# A498 renal = system: A498 renal
# CCRF-CEM leukemia = system: CCRF-CEM leukemia
# MOLT-4 leukemia = system: MOLT-4 leukemia
Structure (SMILES),growth (HCT-15 colon),growth (HT29 colon),growth (SNB-75 CNS),growth (SNB-19 CNS),growth (U251 CNS),growth (PC-3 prostate),growth (SK-MEL-5 melanoma),growth (UACC-62 melanoma),growth (SK-MEL-28 melanoma),growth (SK-MEL-2 melanoma),growth (EKVX NSCLC),growth (SN12C renal),growth (UO-31 renal),growth (TK-10 renal),growth (ACHN renal),growth (CAKI-1 renal),growth (A498 renal),growth (CCRF-CEM leukemia),growth (MOLT-4 leukemia)
C/C(=N\N=C\c1cc([N+](=O)[O-])ccc1Cl)c1ccc2c(c1)Nc1ccccc1S2,72.4%,72.2%,5.46% (active),51.6%,7.09% (active),82.4%,78.6%,69.6%,90.7%,90.5%,48.5%,12.4%,-13.7% (active),8.88% (active),-43.5% (active),31.3%,6.23% (active),55%,44%
O=C(N/N=C/c1ccc(-c2ccc(O)cc2)o1)c1[nH]c2ccc(Br)cc2c1-c1ccccc1,2.62% (active),-34.8% (active),-2.73% (active),10.3%,-29.2% (active),-6.14% (active),-82.9% (active),-14.9% (active),-27% (active),1.84% (active),8.78% (active),-57.9% (active),1.62% (active),1.67% (active),-21.7% (active),5.94% (active),38.2%,4.83% (active),0.944% (active)
C=C1CCC2C3(C)COC(c4ccc(F)cc4)OC3CCC2(C)C1C/C=C1/C(=O)OCC1O (configuration not stated),-42.3% (active),-4.77% (active),-21.6% (active),-55.8% (active),-94.4% (active),-43.6% (active),-90.3% (active),-8.34% (active),-70.3% (active),-63.2% (active),5.53% (active),-11.3% (active),-90.6% (active),-35.8% (active),-97.6% (active),-5.17% (active),89.6%,11.4%,8.65% (active)
COc1cc2oc(-c3cccc(NC(=O)[C@H](Cc4ccccc4)NC(=O)OC(C)(C)C)c3)cc(=O)c2c(OC)c1OC,17.4%,22.8%,97.6%,40%,36.6%,39.7%,17.9%,54.6%,49.9%,20.9%,55.9%,32%,18.2%,45.2%,18.1%,31.7%,77.9%,32%,9.42% (active)
COc1cc2c(c(OC)c1OC)C(=O)CC(c1cccc(NC(=O)c3cccc([N+](=O)[O-])c3)c1)O2 (configuration not stated),16.9%,34.7%,38.1%,52.6%,49.1%,18.6%,-6.2% (active),13.4%,41.7%,-10.4% (active),60.6%,29.2%,16.1%,71.7%,30.1%,–,91.2%,11.5%,13.9%
COc1ccc(C2=NN(C(C)=O)C(c3ccc(OCc4ccc(Cl)cc4)c(OC)c3)C2)cc1OC (configuration not stated),27.9%,40.1%,61.3%,51.4%,46.8%,23.6%,-9.52% (active),34%,56.8%,44.1%,46.3%,43.2%,22.4%,44.1%,42.9%,47.2%,64.9%,50.1%,20.5%
N#Cc1cnn(C(=O)c2ccccc2Br)c1NC(=O)c1ccc(Br)cc1Cl,101%,104%,106%,97.2%,93.3%,103%,98.6%,101%,103%,111%,100%,104%,85.9%,101%,103%,94.5%,106%,94.5%,99.9%
